KCNQ2 pot: potentiators of rat KCNQ2 potassium channel; O88943; CHO-K1 KCNQ2, FluxOR thallium flux fluorescence; hits give high values; B-score at 10 µM; actives 0.54% (n = 310,000);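 active = fluorescence ratio B-score at least 3 SD of library B-scores, with initial fluorescence B-score within 3 of them, cut at about 5.3 in these data; same plate scores as AID 2156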;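 note: B-score of peak minus minimum over baseline fluorescence ratio after K+ and Tl+ stimulus; positive B-score means potentiation of KCNQ2 with more thallium influx and brighter signal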
KCNQ2 inh: blocks the rat KCNQ2 potassium channel | actives 1.1% (n = 310,000) | O88943 | B-score at 10 µM | AID 2156 | CHO-K1 KCNQ2, FluxOR thallium flux, 20 min; hits give low values;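 active = fluorescence ratio B-score at most minus 3 library SDs, with starting brightness B-score within 2 library SDs, cut at about -5.5 in these data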
Kir21 confirm: confirmation of mouse Kir2.1 potassium channel inhibitors; shares compounds with KCNQ2 pot; Tl flux remaining, % of negative control (hits give low values), % at 10 µM; Kir2.1-expressing cells, FluxOR thallium flux fluorescence; hits give low values; actives 41% (n = 2,300); AID 2032;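 active = Primary-screen hit whose thallium flux fell at least 3 control SD below untreated wells in both duplicates, with normal baseline fluorescence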
HEK293 Tl flux: parental HEK293 activity in Kir2.1 inhibitor counter-screen; shares compounds with KCNQ2 pot; parental HEK293 cells, FluxOR thallium flux fluorescence; 0% = unstimulated blank wells; FluxOR signal as % of negative control (100 = no effect), % at 10 µM; actives 19% (n = 2,300); AID 2105;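 active = dye signal at least 3 control SD above or below untreated wells in both duplicates, raw fluorescence within 3, either direction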;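 note: percent is based on the flux ratio of peak minus minimum fluorescence over baseline F0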
CHO-K1 ctr: counter-screen for KCNQ2 potentiators: effect in parental CHO-K1 cells; shares compounds with KCNQ2 pot; FluxOR thallium flux fluorescence; zero = vehicle mean+3SD, 100% = vehicle-minus-blank window; activity increase over 3SD of controls, % at 10 µM; actives 43% (n = 1,200); AID 2282;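 active = signal rise of at least 3 SD above the untreated control mean, in both duplicate wells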;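 note: counter screen of KCNQ2 potentiator hits so any rise reflects channel-independent effects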
KCNQ1 pot spec: selectivity of KCNQ2 potentiators: effect on human KCNQ1. CHO KCNQ1 stable, FluxOR thallium flux fluorescence; beyond 3SD, as % of vehicle-control signal. actives 28% (n = 1,200). activation over 3SD threshold, % at 10 µM. shares compounds with KCNQ2 pot;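 active = fluorescence ratio rise of at least 3 SD of vehicle wells above their mean, in both replicate wells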
KCNQ2 pot conf: rat KCNQ2 channel potentiator confirmation; shares compounds with KCNQ2 pot; CHO-KCNQ2 cells, FluxOR thallium flux fluorescence; potentiation, less the hit threshold, % at 10 µM; actives 68% (n = 1,200); AID 2287;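 active = fluorescence ratio rising 3 SD or more over the vehicle control mean in both replicates, plus primary screen hit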;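 note: peak minus minimum thallium fluorescence divided by baseline after K/Tl stimulus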
Kir2-1 sel: tests whether KCNQ2 potentiators also affect mouse Kir2.1. activity over 3SD threshold, % at 10 µM. actives 2% (n = 1,200). shares compounds with KCNQ2 pot. AID 2345. HEK293 Kir2.1, FluxOR thallium flux fluorescence;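 active = fluorescence ratio rise of at least 3 SD above the vehicle-control mean, seen in both replicates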
KCNQ2 W236L pot: KCNQ2 potentiators acting on retigabine-insensitive rat KCNQ2 W236L mutant; CHO KCNQ2-W236L, automated patch clamp current; shares compounds with KCNQ2 pot; current increase over 3SD of negative controls (%), hits give high values, % at 25 µM; AID 2558; actives 10% (n = 940);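 active = current increase at least 3 SD of the untreated controls above them in both duplicate recordings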
Target sequence (O88943 whole entry W236L, looked up): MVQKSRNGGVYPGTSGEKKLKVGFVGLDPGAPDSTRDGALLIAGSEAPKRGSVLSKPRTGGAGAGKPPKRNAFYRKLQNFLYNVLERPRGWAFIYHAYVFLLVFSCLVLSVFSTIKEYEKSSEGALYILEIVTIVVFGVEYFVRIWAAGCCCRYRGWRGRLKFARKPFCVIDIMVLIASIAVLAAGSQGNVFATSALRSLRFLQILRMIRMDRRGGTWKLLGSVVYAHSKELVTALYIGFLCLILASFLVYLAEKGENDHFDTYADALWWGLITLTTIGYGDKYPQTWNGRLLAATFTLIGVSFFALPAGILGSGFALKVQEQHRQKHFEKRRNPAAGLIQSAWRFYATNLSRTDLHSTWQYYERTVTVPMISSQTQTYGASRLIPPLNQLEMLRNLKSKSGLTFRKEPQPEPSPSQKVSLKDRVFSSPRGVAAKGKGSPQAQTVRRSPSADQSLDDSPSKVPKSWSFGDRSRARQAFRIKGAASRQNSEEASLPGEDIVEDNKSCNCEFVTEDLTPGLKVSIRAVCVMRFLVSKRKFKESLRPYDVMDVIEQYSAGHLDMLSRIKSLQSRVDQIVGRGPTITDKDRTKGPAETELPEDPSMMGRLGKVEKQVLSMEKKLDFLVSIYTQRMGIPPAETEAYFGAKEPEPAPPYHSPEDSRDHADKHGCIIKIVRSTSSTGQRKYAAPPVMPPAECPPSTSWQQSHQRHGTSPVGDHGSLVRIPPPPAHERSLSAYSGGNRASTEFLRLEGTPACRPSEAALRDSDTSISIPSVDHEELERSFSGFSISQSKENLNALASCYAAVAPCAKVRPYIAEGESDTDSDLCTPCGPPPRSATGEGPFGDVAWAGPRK
Each line names hits and unclear results; the compound was inactive in the other large screens (follow-up assays come after a bar, where shown). A selection: hits, their analogues and other compounds. The true share with any hit is near 1.6%.

Cc1ccc(CN2CCC(c3cc(-c4cccs4)n[nH]3)CC2)cc1	none (no result: KCNQ2 pot) | Kir21 confirm 26% | HEK293 Tl flux inactive
CN(C)c1ccc(/C=C(\C#N)C(=O)c2ccccc2)cc1	none
COc1ccc2nc(NC(=S)NC(=O)c3ccco3)sc2c1	KCNQ2 pot 13 | Kir21 confirm inactive | HEK293 Tl flux inactive | CHO-K1 ctr 3.0 | KCNQ1 pot spec 2.4 | KCNQ2 pot conf 6.4 | Kir2-1 sel inactive | KCNQ2 W236L pot inactive
COc1ccc(-c2cc(C(=O)N3CCCC3)c3ccccc3n2)cc1OC	none
O=C(Cc1ccccc1)Nc1cccc(N2CCCC2)c1	KCNQ2 pot 6 | Kir21 confirm inactive | HEK293 Tl flux inactive | CHO-K1 ctr inactive | KCNQ1 pot spec inactive | KCNQ2 pot conf 21 | Kir2-1 sel inactive | KCNQ2 W236L pot 0.1%
COc1ccccc1/C=C/C(=O)NCCc1ccccn1	none
O=C(O)c1ccccc1/C=N/Nc1nc(N2CCCCC2)nc(N2CCCCC2)n1	none (no result: KCNQ2 pot)
COC(=O)CN1C(=O)Nc2ccc(Br)cc2C1c1ccccc1 (centres undefined)	KCNQ2 pot 6.7 | Kir21 confirm inactive | HEK293 Tl flux inactive | CHO-K1 ctr inactive | KCNQ1 pot spec inactive | KCNQ2 pot conf 52 | Kir2-1 sel inactive | KCNQ2 W236L pot inactive
COc1ccc(S(=O)(=O)N(C)C)cc1NC(=O)CCNC(=O)c1ccccc1OC	none
COc1ccc(C[C@H]2CN3C(=NC[C@@H]3C(C)C)N2C[C@H](C)NC(=O)c2ccc(C)c(Br)c2)cc1	none (no result: KCNQ2 pot) | Kir21 confirm 55% | HEK293 Tl flux inactive
CCN(CC(=O)Nc1ccccc1OC)C(=O)c1ccc(N(C)S(=O)(=O)c2ccc(C)cc2)cc1	none (no result: KCNQ2 pot)
COCC(C)NS(=O)(=O)c1ccc(NC(=O)c2ccccn2)cc1 (centres undefined)	none
NC(=O)c1ccc(SCC(=O)OCC(=O)N2CCCC2=O)c([N+](=O)[O-])c1	none
COc1ccccc1N1CCN(C(=O)NCc2cccc(C(F)(F)F)c2)CC1	KCNQ2 pot 7 | Kir21 confirm inactive | HEK293 Tl flux inactive | CHO-K1 ctr inactive | KCNQ1 pot spec inactive | KCNQ2 pot conf inactive | Kir2-1 sel inactive | KCNQ2 W236L pot inactive
COc1ccccc1OCCNC(=O)CNC(=O)c1ccc2c(c1)OCO2	none
O=C(c1c[nH]c(C(=O)C(Cl)(Cl)Cl)c1)c1ccc(F)cc1Cl	KCNQ2 pot 6.6 | Kir21 confirm inactive | HEK293 Tl flux inactive | CHO-K1 ctr inactive | KCNQ1 pot spec inactive | KCNQ2 pot conf 4.6 | Kir2-1 sel inactive | KCNQ2 W236L pot inactive
Cc1ccc(S(=O)(=O)N(CC(=O)NCC2CCCO2)Cc2ccc(F)cc2)cc1 (centres undefined)	none (no result: KCNQ2 pot)
O=C(NCC(c1ccco1)N1CCc2ccccc21)c1ccccc1 (centres undefined)	none (no result: KCNQ2 pot)
CSc1ccc(CN2CCN(C(C)C)C(CCO)C2)cc1 (centres undefined)	none (no result: KCNQ2 pot)
S=c1nc[nH]c2c1sc1nc(N3CCOCC3)c3c(c12)CCCC3	KCNQ2 pot 12 | Kir21 confirm inactive | HEK293 Tl flux 270% | CHO-K1 ctr 36 | KCNQ1 pot spec inactive | KCNQ2 pot conf 60 | Kir2-1 sel inactive | KCNQ2 W236L pot inactive
CC(C)(C)c1ccc(C(=O)NNC(=O)c2cccc(Br)c2)cc1	none
C=CCn1c(=O)c(C(=O)Nc2ccccc2C(=O)OCC)c(O)c2ccccc21	none (no result: KCNQ2 pot)
O=C(COc1cccc2ccccc12)Nc1ccc(Cl)cc1C(=O)O	KCNQ2 pot 7.2 | Kir21 confirm inactive | HEK293 Tl flux 129.0% | CHO-K1 ctr inactive | KCNQ1 pot spec inactive | KCNQ2 pot conf 23.1 | Kir2-1 sel inactive | KCNQ2 W236L pot inactive
O=C(CCl)N(C1CCCC1)C1CCS(=O)(=O)C1 (centres undefined)	none (no result: KCNQ2 pot)
CCN1CCN(C(c2cccs2)C(C)NC(=S)Nc2cccc(C)c2C)CC1 (centres undefined)	none (no result: KCNQ2 pot)
CCN=C(NCC)SC1CC(=O)N(c2ccccc2)C1=O (centres undefined)	none (no result: KCNQ2 pot)
O=C(CN(c1cccc(C(F)(F)F)c1)S(=O)(=O)c1ccc(Cl)c([N+](=O)[O-])c1)NCc1ccc(F)cc1	none
CC(C)(C)c1cc(C(=O)NNC(=O)c2ccc(Cl)cc2)no1	KCNQ2 pot 9.1 | Kir21 confirm inactive | HEK293 Tl flux 266% | CHO-K1 ctr 1.4 | KCNQ1 pot spec 88 | KCNQ2 pot conf 5.3 | Kir2-1 sel inactive | KCNQ2 W236L pot inactive
O=C(NC(=S)Nc1ccc(N2CCCCC2)cc1)c1ccco1	KCNQ2 pot 8.5 | Kir21 confirm inactive | HEK293 Tl flux inactive | CHO-K1 ctr 99 | KCNQ1 pot spec 4.1 | KCNQ2 pot conf 40 | Kir2-1 sel inactive | KCNQ2 W236L pot inactive
O=C(Oc1ccc(=O)n(-c2ccccc2)n1)c1ccccc1	none (no result: KCNQ2 pot) | Kir21 confirm 61% | HEK293 Tl flux inactive
CC1(C)CC(=O)N(c2ccc(C#N)cc2)C(=O)C1	none (no result: KCNQ2 pot)
CC(C)C1Cc2c(sc3[nH]c(=S)n(Cc4ccccc4)c(=O)c23)CO1 (centres undefined)	KCNQ2 pot 7.3 | Kir21 confirm inactive | HEK293 Tl flux 396% | CHO-K1 ctr 19 | KCNQ1 pot spec inactive | KCNQ2 pot conf 52 | Kir2-1 sel inactive | KCNQ2 W236L pot inactive
O=C(NC1=C(Nc2ccc(Cl)cc2)C(=O)c2ccccc2C1=O)c1ccccc1	none (no result: KCNQ2 pot)
COc1ccccc1CNC(=O)COC(=O)c1cccc(S(=O)(=O)N2CCCCC2)c1	none (no result: KCNQ2 pot)
S=C(NCCc1cccc(Cl)c1)NCc1ccccc1	KCNQ2 pot 7.5 | CHO-K1 ctr 9.3 | KCNQ1 pot spec 41 | KCNQ2 pot conf 12 | Kir2-1 sel inactive | KCNQ2 W236L pot inactive
COc1ccccc1NC(=O)CC1CCCC1	none
CC(/C=N/NC(=O)c1nnn(-c2nonc2N)c1CN1CCCCC1)c1ccccc1 (centres undefined)	none (no result: KCNQ2 pot)
O=S(=O)(CCN1CCOCC1)c1ccc(OC(F)(F)F)cc1	none
C=CCn1c(O)c2ccc(C(=O)N=NC(=O)COc3ccc(OC)cc3)cc2c1O	none
Cc1ccc(C(=O)Nc2nc(C(C)(C)C)cs2)s1	KCNQ2 pot 6.64 | Kir21 confirm inactive | HEK293 Tl flux inactive | CHO-K1 ctr 18.3 | KCNQ1 pot spec inactive | KCNQ2 pot conf inactive | Kir2-1 sel inactive | KCNQ2 W236L pot inactive
CC1=NN(C(=O)c2ccccc2C)C(O)(c2ccc(Cl)cc2)C1 (centres undefined)	KCNQ2 pot 11 | Kir21 confirm inactive | HEK293 Tl flux inactive | CHO-K1 ctr 22 | KCNQ1 pot spec inactive | KCNQ2 pot conf inactive | Kir2-1 sel inactive
CCN(CC)CCCCN1c2ccccc2Sc2ccccc21	none (no result: KCNQ2 pot) | Kir21 confirm 44% | HEK293 Tl flux inactive
Cc1ccccc1OCC(=O)NNC(=O)C1CCN(c2ncnc3sc(C)c(C)c23)CC1	none (no result: KCNQ2 pot)
